# Source: publication PMC7862700, “An all-to-all approach to the identification of sequence-specific readers for epigenetic DNA modifications on cytosine”
# Columns and labels:
# Experiment in all cases: DAPPL (digital affinity profiling via proximity ligation, sequencing); 10 mM Tris-HCl pH 7.5, 50 mM NaCl, 1 mM DTT, 4% glycerol, room temperature, 30 min; GST-TFs on glutathione beads, 16-mer random dsDNA library, 0.1% formaldehyde crosslink after washing; high values mean tight binding
# Conditions in all cases: protein: recombinant; tags: N-terminal GST; dsDNA, one strand shown
# ETV1 = ETV1 (Homo sapiens, UniProt P50549 1-477)
# Procedure, shortened: (§1)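 After expression in yeast as GST fusions, human transcription factors were bound to glutathione beads, DNA-barcoded and mixed with a tag-only sample. The pools were incubated with 200 nmole of a 16-mer random double-stranded DNA library in Tris/NaCl/DTT/glycerol buffer (30 min, room temperature), washed and crosslinked with 0.1% formaldehyde. Proximity ligation with BsaI/T4 ligase ran for 1 h at 37 °C, before PCR amplification and sequencing on an Illumina NextSeq500. Binding signal is a hexamer's read frequency for a factor divided by its frequency for the tag-only sample.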
# ERF = biological target: T1, ERF (Homo sapiens, UniProt P50548 1-548)
# T1 sequence: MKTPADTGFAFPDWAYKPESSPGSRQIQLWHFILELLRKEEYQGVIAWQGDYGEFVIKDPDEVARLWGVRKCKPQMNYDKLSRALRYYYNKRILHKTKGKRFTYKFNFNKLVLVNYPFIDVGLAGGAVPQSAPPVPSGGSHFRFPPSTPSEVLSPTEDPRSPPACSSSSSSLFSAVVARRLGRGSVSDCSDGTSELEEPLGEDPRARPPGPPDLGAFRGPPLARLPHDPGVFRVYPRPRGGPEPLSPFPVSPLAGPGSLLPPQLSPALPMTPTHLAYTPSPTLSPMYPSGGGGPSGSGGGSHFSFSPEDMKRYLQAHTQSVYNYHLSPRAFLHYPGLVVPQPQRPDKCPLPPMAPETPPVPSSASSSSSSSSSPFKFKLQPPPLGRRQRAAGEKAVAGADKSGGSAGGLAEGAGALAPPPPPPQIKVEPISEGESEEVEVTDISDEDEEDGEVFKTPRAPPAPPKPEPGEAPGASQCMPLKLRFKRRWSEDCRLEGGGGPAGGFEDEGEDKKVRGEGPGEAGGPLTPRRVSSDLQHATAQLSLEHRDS
# Procedure, shortened: as §1
# ETV3L = biological target: T2, ETV3L (Homo sapiens, UniProt Q6ZN32 1-361)
# T2 sequence: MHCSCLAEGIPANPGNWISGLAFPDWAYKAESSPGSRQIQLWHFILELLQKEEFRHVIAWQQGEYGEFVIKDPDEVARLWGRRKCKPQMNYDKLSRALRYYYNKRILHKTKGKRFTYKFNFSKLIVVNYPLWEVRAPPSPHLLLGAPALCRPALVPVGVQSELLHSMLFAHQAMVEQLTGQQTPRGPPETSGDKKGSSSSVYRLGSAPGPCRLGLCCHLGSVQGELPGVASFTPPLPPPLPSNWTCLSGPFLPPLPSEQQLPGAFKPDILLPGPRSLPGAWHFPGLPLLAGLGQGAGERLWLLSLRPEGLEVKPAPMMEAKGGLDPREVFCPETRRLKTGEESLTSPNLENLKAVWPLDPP
# Procedure, shortened: as §1
# ETS2 = biological target: T3, ETS2 (Homo sapiens, UniProt P15036 1-469)
# T3 sequence: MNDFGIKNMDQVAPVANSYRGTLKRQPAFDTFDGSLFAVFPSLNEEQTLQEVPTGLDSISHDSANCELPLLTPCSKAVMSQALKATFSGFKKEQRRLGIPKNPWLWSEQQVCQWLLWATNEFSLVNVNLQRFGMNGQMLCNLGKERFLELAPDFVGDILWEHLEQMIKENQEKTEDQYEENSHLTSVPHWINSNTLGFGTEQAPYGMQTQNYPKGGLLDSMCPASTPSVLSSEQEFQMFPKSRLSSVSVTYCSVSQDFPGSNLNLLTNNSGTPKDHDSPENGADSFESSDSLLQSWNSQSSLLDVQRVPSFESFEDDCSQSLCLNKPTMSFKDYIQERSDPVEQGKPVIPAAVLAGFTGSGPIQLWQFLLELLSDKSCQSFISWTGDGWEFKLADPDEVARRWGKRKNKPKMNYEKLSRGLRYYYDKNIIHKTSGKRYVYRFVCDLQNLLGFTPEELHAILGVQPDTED
# Procedure, shortened: as §1
# SPDEF = biological target: T4, SPDEF (Homo sapiens, UniProt O95238 1-335)
# T4 sequence: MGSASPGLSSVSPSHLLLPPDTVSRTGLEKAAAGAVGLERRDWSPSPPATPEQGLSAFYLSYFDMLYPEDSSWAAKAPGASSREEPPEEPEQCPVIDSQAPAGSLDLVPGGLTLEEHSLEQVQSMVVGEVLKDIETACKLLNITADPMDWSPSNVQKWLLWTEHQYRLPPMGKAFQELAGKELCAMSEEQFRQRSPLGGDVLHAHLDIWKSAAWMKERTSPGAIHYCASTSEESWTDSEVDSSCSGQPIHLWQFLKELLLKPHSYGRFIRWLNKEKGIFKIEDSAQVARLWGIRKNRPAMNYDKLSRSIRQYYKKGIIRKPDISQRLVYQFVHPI
# Procedure, shortened: as §1
# ETV7 = biological target: T5, ETV7 (Homo sapiens, UniProt Q9Y603 1-341)
# T5 sequence: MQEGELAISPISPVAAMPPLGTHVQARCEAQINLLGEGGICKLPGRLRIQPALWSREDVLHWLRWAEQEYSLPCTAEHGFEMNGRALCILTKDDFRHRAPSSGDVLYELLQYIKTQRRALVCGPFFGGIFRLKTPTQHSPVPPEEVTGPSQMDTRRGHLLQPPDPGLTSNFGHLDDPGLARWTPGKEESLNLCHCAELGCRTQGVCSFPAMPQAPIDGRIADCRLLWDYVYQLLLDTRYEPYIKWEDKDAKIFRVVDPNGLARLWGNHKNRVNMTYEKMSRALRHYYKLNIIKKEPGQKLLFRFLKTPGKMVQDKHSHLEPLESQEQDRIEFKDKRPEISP
# Procedure, shortened: as §1
# ELF5 = biological target: T6, ELF5 (Homo sapiens, UniProt Q9UKW6-2 1-255)
# T6 sequence: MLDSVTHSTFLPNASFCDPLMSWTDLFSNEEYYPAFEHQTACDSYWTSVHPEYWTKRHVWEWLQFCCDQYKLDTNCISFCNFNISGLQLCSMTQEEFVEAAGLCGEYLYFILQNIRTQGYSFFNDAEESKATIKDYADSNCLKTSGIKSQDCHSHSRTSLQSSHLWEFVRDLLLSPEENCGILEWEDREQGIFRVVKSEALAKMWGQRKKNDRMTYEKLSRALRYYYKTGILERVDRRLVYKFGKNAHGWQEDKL
# Procedure, shortened: as §1
# ETV3 = biological target: T7, ETV3 (Homo sapiens, UniProt P41162-2 1-143)
# T7 sequence: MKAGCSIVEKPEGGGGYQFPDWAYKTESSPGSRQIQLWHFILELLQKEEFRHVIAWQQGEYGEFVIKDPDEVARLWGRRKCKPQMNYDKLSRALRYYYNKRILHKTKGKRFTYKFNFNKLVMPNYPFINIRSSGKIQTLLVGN
# Procedure, shortened: as §1
# ETV6 = ETV6 (Homo sapiens, UniProt P41212 1-452)
# Procedure, shortened: as §1
# Sequence of ETV1 (P50549 whole entry, the tested form may be a part): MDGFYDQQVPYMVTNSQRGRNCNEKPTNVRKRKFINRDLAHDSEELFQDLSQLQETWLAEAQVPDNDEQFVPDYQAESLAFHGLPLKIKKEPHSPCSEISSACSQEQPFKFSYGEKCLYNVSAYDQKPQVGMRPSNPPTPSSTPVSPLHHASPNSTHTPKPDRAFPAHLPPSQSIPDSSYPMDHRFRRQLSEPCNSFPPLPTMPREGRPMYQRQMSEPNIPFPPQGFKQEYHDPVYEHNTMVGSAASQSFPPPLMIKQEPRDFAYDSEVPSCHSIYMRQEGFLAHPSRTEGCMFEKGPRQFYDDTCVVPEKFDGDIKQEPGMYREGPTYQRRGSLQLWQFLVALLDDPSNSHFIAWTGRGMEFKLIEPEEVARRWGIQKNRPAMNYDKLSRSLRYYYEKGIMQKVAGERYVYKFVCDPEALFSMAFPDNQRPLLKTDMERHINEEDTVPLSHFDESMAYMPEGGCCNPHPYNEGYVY
# Sequence of ETV6 (P41212 whole entry): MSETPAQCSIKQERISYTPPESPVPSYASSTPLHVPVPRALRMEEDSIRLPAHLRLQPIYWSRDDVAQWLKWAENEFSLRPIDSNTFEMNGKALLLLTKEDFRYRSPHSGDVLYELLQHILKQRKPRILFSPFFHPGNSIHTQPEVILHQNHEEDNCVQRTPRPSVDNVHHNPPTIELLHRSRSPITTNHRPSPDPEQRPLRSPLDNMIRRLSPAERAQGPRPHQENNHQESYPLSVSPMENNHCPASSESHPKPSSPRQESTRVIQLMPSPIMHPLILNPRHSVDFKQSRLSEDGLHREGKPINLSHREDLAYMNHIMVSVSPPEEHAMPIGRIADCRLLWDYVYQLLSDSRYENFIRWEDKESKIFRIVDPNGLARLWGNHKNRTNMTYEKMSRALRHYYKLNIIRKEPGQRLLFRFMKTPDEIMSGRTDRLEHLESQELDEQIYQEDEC
sequence,measurement,setting,value
TTCAAC,binding signal,ETV1,"1.35 fold enrichment (6-mer frequency, TF over GST control)"
same,binding signal,ERF,"1.31 fold enrichment (6-mer frequency, TF over GST control)"
same,binding signal,ETV3L,"1.16 fold enrichment (6-mer frequency, TF over GST control)"
same,binding signal,ETS2,"1.29 fold enrichment (6-mer frequency, TF over GST control)"
same,binding signal,SPDEF,"1.28 fold enrichment (6-mer frequency, TF over GST control)"
same,binding signal,ETV7,"1.19 fold enrichment (6-mer frequency, TF over GST control)"
same,binding signal,ELF5,"1.27 fold enrichment (6-mer frequency, TF over GST control)"
same,binding signal,ETV3,"1.32 fold enrichment (6-mer frequency, TF over GST control)"
same,binding signal,ETV6,"1.19 fold enrichment (6-mer frequency, TF over GST control)"
